# Source: PubChem (several laboratories)
# Most compounds without a hit are left out; they make up all but 5.9% or so of the library.
# ALR H2O2 inh = human ALR oxidase inhibition via reduced H2O2; P55789; purified ALR, DTT oxidation, H2O2 HRP-luminol luminescence; inhibition, % (concentration not given with the values); 3.8% of 290,000 active;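 active = mean replicate inhibition above about 79%, with every replicate also reaching it, limit read from the data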
# Target sequence (P55789 whole entry, looked up): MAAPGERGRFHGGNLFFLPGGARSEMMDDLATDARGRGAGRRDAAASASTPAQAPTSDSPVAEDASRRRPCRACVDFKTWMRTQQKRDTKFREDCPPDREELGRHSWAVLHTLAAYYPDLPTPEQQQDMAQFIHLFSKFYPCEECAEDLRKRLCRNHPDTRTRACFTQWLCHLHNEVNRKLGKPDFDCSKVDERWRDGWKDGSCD
# rCAG binder = molecules binding r(CAG) RNA repeats; inhibition, % at 3 µM; 1.3% of 370,000 active; AID 651821; r(CAG) RNA repeat, TO-PRO-1 dye displacement fluorescence;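 active = inhibition above the plate cutoff, the mean of all test compounds on that plate plus 3 SD, cut at about 35% in these data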;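 note: 0% = DMSO alone and 100% = 100 µM mitoxantrone as full dye displacement; higher means more dye released from RNA so lower well fluorescence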
# PRMT1 inh = blocks human protein arginine methyltransferase 1 | Q99873 | recombinant PRMT1, activity-based probe fluorescence polarization | inhibition, % at 2.79 µM | 1.3% of 370,000 active | AID 652257;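 active = inhibition above about 21% made by adding two undisclosed values, limit read from the data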
# LANA-H2B inh = blocks KSHV LANA binding to histone H2A/H2B. cell-free LANA-H2A/H2B peptide, fluorescence polarization. Q9QR71. inhibition, % (test concentration not listed). 0.6% of 320,000 active; in the data active = inhibition mostly above about 10%, no sharp cut-off; inactive = mostly below about 6.7%
# Rtt109 HAT inh = inhibitors of Candida albicans Rtt109/Vps75 histone acetyltransferase; AID 540336; Q5AAJ8; 0.16% of 330,000 active; purified Rtt109/Vps75, ThioGlo CoA-SH fluorescence, 4 h; inhibition, % at 34.9 µM;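 active = inhibition of at least 50% in every replicate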
# Target sequence (Q5AAJ8 whole entry, looked up): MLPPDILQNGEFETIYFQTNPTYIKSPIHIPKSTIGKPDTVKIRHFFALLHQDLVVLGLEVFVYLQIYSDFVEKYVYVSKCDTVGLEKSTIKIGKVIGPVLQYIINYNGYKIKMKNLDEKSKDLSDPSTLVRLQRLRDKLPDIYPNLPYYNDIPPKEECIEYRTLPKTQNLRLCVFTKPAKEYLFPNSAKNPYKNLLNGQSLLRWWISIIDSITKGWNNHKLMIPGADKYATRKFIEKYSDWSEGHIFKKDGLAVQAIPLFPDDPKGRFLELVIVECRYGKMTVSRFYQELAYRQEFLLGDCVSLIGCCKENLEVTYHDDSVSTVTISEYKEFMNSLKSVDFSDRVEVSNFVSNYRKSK
# ABHD5 PLIN5 PPI = ABHD5-PLIN5 protein interaction inhibition; 0.78% of 360,000 active; Split G. princeps luciferase complementation, luminescence, 4 h; Q00G26+Q8WTS1; inhibition, % at 4 µM; AID 602281;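 active = inhibition above the mean inhibition across every tested compound plus 3 SD, cut at about 22% in these data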;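 note: 0% = DMSO only wells and the 100% control is not disclosed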
# * hit, by the source's call; ? = inconclusive; · = no result given; + = active, no number.
SMILES,ALR H2O2 inh,rCAG binder,PRMT1 inh,LANA-H2B inh,Rtt109 HAT inh,ABHD5 PLIN5 PPI
COc1ccc(-c2nc(CSCC(=O)N3CCN(C4CCCCC4)CC3)c(C)o2)cc1OC,·,-1.7,-2.5,3.9,-3.9,-0.3
Cc1cc(C)cc(NC(=O)CSc2nc3c(c(=O)n2C)SC(C)C3)c1 (stereo not given),96.8*,4.9,11.1,2.4,-11.0,-6.3
Cc1cc(C(=O)CN2C(=O)CCC2=O)c(C)n1Cc1ccccc1,94.1*,-0.8,0.3,0.3,4.9,-1.4
COc1ccc(-c2cc(-c3n[nH]c(=S)n3-c3cccc4ccccc34)[nH]n2)cc1,31.7,28.8,19.7,-1.7,20.4,-10.8
O=C(O)C1CCCCC1C(=O)Nc1ccccc1Nc1ccccc1 (stereo not given),99.2*,3.1,-1.3,-0.8,-4.2,-1.0
Cc1ccc(F)cc1C(=O)N1CCCCC1c1cc(C(=O)Nc2ccc(F)c(Cl)c2)no1 (stereo not given),·,2.7,3.7,·,·,-14.6
C[C@@H]1CN([C@H](C)CO)C(=O)c2cc(NC(=O)Nc3ccc(F)cc3)ccc2O[C@@H](C)CCCCO[C@@H]1CN(C)C(=O)CCCN(C)C,·,6.8,-3.6,·,·,·
O=C(c1nc2ccc(Cl)cn2c1CN1CCCC1)N1CCc2ccccc2C1,0.3,4.8,24.4*,8.5,5.5,3.9
CSc1c(SCc2ccccc2)cnn(-c2ccccc2)c1=O,-3.2,-2.3,1.1,11.0,58.1*,7.2
Cc1ccc(NC2CCCN(C(=O)c3cn(C)c4ccccc34)C2)cc1C (stereo not given),92.3*,-2.8,2.9,-5.4,2.1,-4.2
CCN(CC)CCNC(=O)c1cn(CC)c2ccc(S(=O)(=O)N3CCOCC3)cc2c1=O,-26.4,-3.8,1.7,8.5*,16.4,7.5
O=C(CSc1nc2c(sc3ccccc32)c(=O)n1CCCN1CCCC1)NCc1ccccc1,-9.1,6.5,9.8,3.3,-19.3,0.0
O=C1C(c2ccccc2)=[N+]([O-])c2ccccc21,91.4*,-1.3,3.1,3.9,14.5,-11.6
O=C(Nc1ccc(CN2CCOCC2)cc1)c1cc2ccccn2n1,84.9*,3.9,-3.9,-0.7,-4.1,-5.6
Cc1cc(C(=O)OCC(=O)NCc2ccco2)c(C)n1-c1ccc(F)cc1,-3.5,-0.6,-1.0,44.8*,-5.8,-2.0
COC(=O)c1ccc(N=c2sc(C(=O)OC)cc(=O)n2C)cc1,·,2.5,-6.5,·,-12.0,-3.3
COc1ccc(/C=C(\C#N)C(=O)NC(C)c2ccccc2)cc1O (stereo not given),86.9*,1.6,4.5,7.8,10.4,12.4
Cn1nc(C(C)(C)C)cc1C(=O)Sc1cccc(Br)c1,98.6*,-1.7,3.0,0.9,0.1,-1.8
CCCNC(=O)c1cc(C2CCCCN2C(=O)c2ccc3c(c2)CCO3)on1 (stereo not given),·,1.4,-1.1,·,·,-0.3
CC1(C)C(=O)OC(c2cc(Br)ccc2O)C(C)(C)C1=O (stereo not given),97.9*,2.8,0.4,1.0,3.5,-6.9
Cc1c(NC(=O)C(c2ccccc2)c2ccccc2)cccc1C(=O)O,5.5,5.1,-0.9,-5.8,-2.9,8.1
CCC1=NN2C(=N)/C(=C/c3c(C)nn(-c4ccccc4)c3Cl)C(=O)N=C2S1,53.7,15.9,7.8,3.5,5.1,-0.1
O=C(c1cc(Cl)nc2ccccc12)N1CCN(Cc2ccc3c(c2)OCO3)CC1,·,-0.1,-2.6,20.8*,1.9,5.0
C=CCn1c(-c2cccc(Cl)c2)n[nH]c1=S,?,0.2,-1.2,4.6,-8.8,-0.3
COC(=O)c1ccc(C(=O)OC)c(NC(=O)C2CCCO2)c1 (stereo not given),-4.6,-2.1,-1.3,15.8*,0.3,0.6
SMILES,ALR H2O2 inh,rCAG binder,PRMT1 inh,LANA-H2B inh,Rtt109 HAT inh,ABHD5 PLIN5 PPI
O=S(=O)(Nc1nc2ccccc2s1)c1ccc(Br)s1,2.0,50.3*,4.9,-2.4,3.6,3.9
O=C(O)c1ccc(N2C(=O)CC(N3C(=O)/C(=C/c4ccc(Cl)cc4)SC3=S)C2=O)cc1 (stereo not given),99.5*,16.6,20.4,12.9,-8.3,-13.6
O=C(CSc1nnc(-c2cccnc2)n1-c1ccccc1)Nc1ccccc1,-1.3,-3.4,2.2,14.9*,1.4,-1.3
CC(C(=O)N(C)C1CCS(=O)(=O)C1)N1C(=O)/C(=C/c2ccco2)SC1=S (stereo not given),-66.6,22.0,23.7*,5.3,18.8,5.6
O=C(Nc1ccccc1N1CCOCC1)c1cccc(F)c1,96.3*,-5.0,2.1,0.3,4.3,1.2
COc1ccc(/C=C/C(=O)c2ccccn2)cc1,-26.5,5.0,13.8,-0.6,-6.7,7.3
COCCN1C(=O)/C(=C/c2ccc(OCc3ccc(C(=O)O)cc3)c(OC)c2)SC1=Nc1ccccc1,35.8,29.2,-2.4,1.1,-0.5,9.1
COc1ccc(-c2csc(NC(=O)CSCC(=O)Nc3cc(C)on3)n2)cc1OC,99.2*,7.1,6.2,-4.2,-0.1,5.8
O=C(c1ccccn1)N(Cc1ccco1)C1(C(=O)NC2CCCCC2)CCCCC1,-1.8,-1.3,1.4,-0.6,1.2,1.9
N=C1/C(=C/c2cccn2Cc2ccc(F)cc2)C(=O)N=C2SC=CN12,-1.4,8.7,-0.6,5.0,-14.5,1.6
COc1ccc(C(=O)OCC(=O)Nc2sccc2C(N)=O)cc1OC,·,4.9,-2.8,5.4,-3.4,-4.8
COc1ccc(N/N=C(\C#N)C(N)=O)cc1,98.3*,4.3,2.8,3.6,11.1,5.5
COc1cc(/C=N/NC(=O)c2ccncc2)ccc1Oc1ccc([N+](=O)[O-])cn1,-3.2,3.0,0.2,1.4,2.3,1.7
COc1cccc(NC(=O)CSc2nc3c(sc4ccccc43)c(=O)n2CCCN2CCCC2)c1,96.8*,18.2,4.3,-0.2,9.1,12.4
Cc1ccc(Nc2n[nH]c(=S)s2)cc1C,·,3.6,5.8,·,·,-12.1
O=C(/C=C/c1ccc2c(c1)OCO2)c1ccc(O)cc1O,·,14.6,-1.6,·,3.1,15.5
CCCC1=NN2C(=N)/C(=C\c3ccc(SCc4ccco4)o3)C(=O)N=C2S1,99.0*,·,·,-10.6,8.7,9.5
CC(=O)O[C@@H]1[C@@H](O)[C@@H](O)[C@H](Oc2c(-c3ccc(O)cc3)oc3c(CC=C(C)C)c(O)cc(O)c3c2=O)O[C@H]1C,·,·,·,0.2,·,·
Cc1cc2n(n1)C(c1ccc(N(C)C)cc1)Nc1ccccc1-2 (stereo not given),-0.1,8.7,2.3,-7.3,-5.5,-1.8
Cc1cc(N/N=C/c2ccc(O)cc2O)c2ccccc2n1,96.5*,1.0,5.0,-1.6,-9.6,-10.4
N#Cc1cc2c(nc1SCc1ccccc1)CCC2,·,1.3,-1.1,0.0,6.5,-7.5
COc1ccccc1OCc1ccc(C(=O)NN)o1,90.2*,2.7,1.0,-0.9,20.0,7.8
COc1ccc(OC)c(/C=N/N(C)c2ccccc2)c1,98.9*,1.8,-0.5,0.4,-1.9,-9.2
CC1Cc2nc(SCC(=O)Nc3ccc(F)cc3)n(C)c(=O)c2S1 (stereo not given),98.2*,-1.8,-4.9,0.7,6.9,5.3
